From PubChem BioAssay (NCI)
About 79,000 compounds went through this panel and 15% of them were active in at least one assay; those are over-represented in the sample as a whole. No stated cut-off is given here; in the data, active means growth inhibition above about 70%; inactive means the rest.

How the values were obtained:
[1] = NCI Yeast Anticancer Drug Screen. Data for the rad50 strain (AID 155);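 further: 0% = growth of vehicle-only cultures of the same strain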; conditions: S. cerevisiae rad50 strain growth inhibition; at 50.0 µM; hits give high values
Procedure, shortened: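 Genetically altered yeast (DNA repair pathway); compound treatment; growth inhibition vs vehicle ctrl.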

[2] = NCI Yeast Anticancer Drug Screen. Data for the mec2-1 strain (AID 157); conditions: S. cerevisiae mec2-1 strain, at 50.0 µM, hits give high values
Procedure, shortened: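 Vehicle-treated cultures served as reference for growth inhibition of compound-exposed mec2-1 yeast.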

[3] = NCI Yeast Anticancer Drug Screen. Data for the sgs1 mgt1 strain (AID 161);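 further: 0% = growth of cultures given vehicle only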; conditions: S. cerevisiae sgs1 mgt1 strain, at 50.0 µM, hits give high values
Procedure, shortened: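 Read-out: growth inhibition vs vehicle controls. Cells: mutant yeast strain deficient in DNA damage repair.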

[4] = NCI Yeast Anticancer Drug Screen. Data for the cln2 rad14 strain (AID 165);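 further: 0% = growth equal to vehicle treated cultures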; conditions: S. cerevisiae cln2 rad14 strain, at 50.0 µM, hits give high values
Procedure, shortened: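 Each compound was tested on cln2 rad14 yeast. Inhibition of growth was calculated against vehicle-exposed controls.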

[5] = NCI Yeast Anticancer Drug Screen. Data for the bub3 strain (AID 167); conditions: S. cerevisiae bub3 mutant strain, at 50.0 µM, hits give high values
Procedure, shortened: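 Yeast carrying a defined mutation is treated with each compound, and growth is compared with that of vehicle-exposed cells to give inhibition.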

[6] = NCI Yeast Anticancer Drug Screen. Data for the mlh1 rad18 strain (AID 175); conditions: S. cerevisiae mlh1 rad18 strain growth inhibition; at 50.0 µM; hits give high values
Procedure, shortened: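 Vehicle-treated cultures served as the reference for growth inhibition in a yeast strain carrying DNA damage repair alterations exposed to each compound.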

Measured: growth inhibition

Brc1cc(Br)c(Br)cc1Br
inactive: [1] 6.1% | [2] 5.7% | [3] 8.6% | [4] 13.8% | [5] -3.65% | [6] 12.3%

O=COCCc1ccccc1
inactive: [1] -17.9% | [2] -6.2% | [3] 8.35% | [4] 5.4% | [5] -8.15% | [6] 3.7%

CC(CO)N1CCCCCC1 (configuration not stated)
inactive: [1] -20.4% | [2] -15.7% | [3] 5.9% | [4] -17.7% | [5] 10.7% | [6] -9%

C=C1CC2OC(=O)C(=C)C2C(OC(=O)c2ccccc2)/C=C(\C)CCC1OC(=O)c1ccccc1 (configuration not stated)
inactive: [1] -13.7% | [2] -3.25% | [3] -11.2% | [4] -39.3% | [5] -0.85% | [6] -21.4%

CN(C)CCC(/C=C/c1ccccc1)=N\Nc1ccccc1
inactive: [1] 19.6% | [2] -14.9% | [3] -11.9% | [4] 5.5% | [5] -12.8% | [6] 36.5%

C/C=C(/C)C(C#N)(CCC)C(=O)OCC (configuration not stated)
inactive: [1] 5.9% | [2] -12.4% | [3] -8.7% | [4] 3% | [5] -9.85% | [6] 11.3%

CCCCCCCCCCCCCCCCc1ccc(CCCC(=O)O)cc1
inactive: [1] -20.8% | [2] -16.2% | [3] -13.3% | [4] 5.45% | [5] -17.3% | [6] 12.5%

CCOC(=O)c1c(Br)c(-c2ccc([N+](=O)[O-])cc2)c(Br)n1C
inactive: [1] 11.4% | [2] -7.4% | [3] -0.15% | [4] -0.15% | [5] -2.1% | [6] -5.2%

Cc1cc(N)ccc1C(=O)O
inactive: [1] 1.7% | [2] -7.65% | [3] -0.65% | [4] 4.15% | [5] 5.2% | [6] 2.45%

Nc1ccc(C(=O)Nc2ccccn2)cc1
inactive: [1] -9.1% | [2] -9.55% | [3] -13.4% | [4] -27.6% | [5] 3.1% | [6] -2.55%

CC(=O)NC(=O)CCc1ccccc1
inactive: [1] -12.2% | [2] -12.7% | [3] -20.3% | [4] -26.1% | [5] -8.15% | [6] -6%

CC1(C2c3ccccc3CC2OC2CCCCO2)CO1 (configuration not stated)
inactive: [1] -8.35% | [2] -10.6% | [3] -9.5% | [4] -10.2% | [5] -5.75% | [6] 2.35%

CC(=O)OCCOCN1C(=O)CC(=O)NC1=O
inactive: [1] -10.2% | [2] -10.6% | [3] -4.5% | [4] -5.45% | [5] -22.3% | [6] -30.2%

O=[N+]([O-])c1cccnc1Oc1cccc(C(F)(F)F)c1
inactive: [1] -16.8% | [2] 21.9% | [3] 14.4% | [4] -7.95% | [5] -16.1% | [6] 1.15%

C=Cc1c(C)c(OC)cc2c1Oc1ccc(OC)c(C)c1CC2
inactive: [1] 0.75% | [2] -0.2% | [3] 19.5% | [4] 8.35% | [5] 13.8% | [6] -23.6%

CCCCC1(CCBr)C(=O)NC(=Nc2ccccc2)NC1=O (configuration not stated)
inactive: [1] 1.85% | [2] -5.35% | [3] 10.3% | [4] -41.8% | [5] 2.95% | [6] -13.9%

CCCCCCCCCCCCCCCCn1/c(=N\N=O)sc2ccccc21
inactive: [1] -9.65% | [2] -17.9% | [3] -8.4% | [4] 11.6% | [5] -0.4% | [6] -0.25%

CC1(CO)OC(n2cnc3c(N)ncnc32)C(O)C1O (configuration not stated)
inactive: [1] -25.8% | [2] -30.8% | [3] -52.6% | [4] -8.25% | [5] -14.7% | [6] -29.2%

CCC(Cc1cnc2nc(N)nc(N)c2n1)c1ccc(C(=O)NC(CCC(=O)O)C(=O)O)cc1 (configuration not stated)
inactive: [1] -9.3% | [2] 18.9% | [3] 1.8% | [4] -12.2% | [5] -22.8% | [6] -14.5%

CCOC(=O)C1=C(C)NC(=O)NC1c1ccc(N(C)C)cc1 (configuration not stated)
inactive: [1] 22.8% | [2] -4.05% | [3] 23.2% | [4] 21.6% | [5] 30.6% | [6] 29.1%

CN(C)c1nc(O)cc(=O)[nH]1
inactive: [1] 5.05% | [2] -0.35% | [3] -6.6% | [4] -34.8% | [5] 8.3% | [6] 25.3%

Cc1cccc2c1ccc1ccccc12
inactive: [1] 5.55% | [2] 6% | [3] -5.45% | [4] -9% | [5] -9.65% | [6] 9.5%
